Records with an inconclusive call do not appear. The source made the active and inactive calls. Calls come from the whole dose curve; as a rule, active = well fitted curve in the direction sought with a large enough effect; inconclusive = small, poorly fitted or top-dose-only effect, or another doubt; inactive = no such curve, though single readings can be large; an effect the other way counts as inactive or inconclusive. Non-standard residues stand in square brackets, D forms with d. Residues, ends and D or L forms follow the SMILES beside them. *: point of attachment. Nva = CCC[C@H](N)C(=O)O; Cbz = O=C(OCc1ccccc1)*
Legend:
[1] = qHTS of pediatric cancer cell lines to identify multiple opportunities for drug repurposing: Confirmatory screen for LAN-5 cells (AID 1347113); note: nearly all actives have a fitted effect of over 65% in size
Summary of the method: (§1)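 Viability after 48 h compound treatment at 37C, 500-1,000 cells/well, read as ATP luminescence with CellTiter-Glo. Primary screens used 11-point (MIPE, 0.78 nM-46 µM) or 8-point (NPC, 0.59 nM-46 µM) final concentrations; follow-up screens used 11-point dilutions.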

[2] = qHTS of pediatric cancer cell lines to identify multiple opportunities for drug repurposing: Confirmatory screen for DAOY cells (AID 1347114); note: nearly all actives have a fitted effect of over 65% in size
Summary of the method: (§2)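 Viability measured as metabolically active cells via CellTiter-Glo luminescence following 48 hours of compound exposure, 11-point dilutions in confirmatory testing. 500-1,000 cells/well plated 5 hours before dosing; controls were DMSO and 2.3 µM bortezomib.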

[3] = qHTS of pediatric cancer cell lines to identify multiple opportunities for drug repurposing: Confirmatory screen for NB-EBc1 cells (AID 1347115);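 note: cells exposed to compound for 48 h before the viability read; nearly all actives have a fitted effect of over 45% in size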
Summary of the method: as §1

[4] = qHTS of pediatric cancer cell lines to identify multiple opportunities for drug repurposing: Confirmatory screen for SJ-GBM2 cells (AID 1347116); note: nearly all actives have a fitted effect of over 60% in size
Summary of the method: as §2

[5] = qHTS of pediatric cancer cell lines to identify multiple opportunities for drug repurposing: Confirmatory screen for BT-37 cells (AID 1347117); conditions: BT-37 pediatric cancer cells, viability; activity change, negative = cytotoxic: at 45.9 µM (top of the series); note: nearly all actives have a fitted effect of over 55% in size
Summary of the method: as §1

[6] = qHTS of pediatric cancer cell lines to identify multiple opportunities for drug repurposing: Confirmatory screen for TC32 cells (AID 1347118);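 note: cells exposed to compound for 48 h before the read; nearly all actives have a fitted effect of over 65% in size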
Summary of the method: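 Luminescent CellTiter-Glo read-out of metabolically active TC32 cells after 48 h compound exposure. Primary: MIPE 11-point, 0.78 nM–46 µM; NPC 8-point, 0.59 nM–46 µM. Confirmatory: 11-point dilutions.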

[7] = qHTS of pediatric cancer cell lines to identify multiple opportunities for drug repurposing: Confirmatory screen for U-2 OS cells (AID 1347122); note: nearly all actives have a fitted effect of over 65% in size
Summary of the method: as §1

[8] = qHTS of pediatric cancer cell lines to identify multiple opportunities for drug repurposing: Confirmatory screen for Rh41 cells (AID 1347123); note: nearly all actives have a fitted effect of over 60% in size
Summary of the method: as §1

[9] = qHTS of pediatric cancer cell lines to identify multiple opportunities for drug repurposing: Confirmatory screen for MG 63 (6-TG R) cells (AID 1347119); note: nearly all actives have a fitted effect of over 55% in size
Summary of the method: as §1

[10] = qHTS of pediatric cancer cell lines to identify multiple opportunities for drug repurposing: Confirmatory screen for control Hh wild type fibroblast cells (AID 1347121); note: nearly all actives have a fitted effect of over 70% in size
Summary of the method: as §1
Potency is the fitted concentration of half-maximal effect.

Row | Structure (SMILES) | Potency [1] | Potency [2] | Potency [3] | Potency [4] | Potency [5] | Potency [6] | Potency [7] | Potency [8] | Potency [9] | Potency [10]
1 | Cc1ccc([N+](=O)[O-])cc1S(=O)(=O)N(C)N=Cc1cnc2ccc(Br)cn12 | 0.522 µM (active) | 0.329 µM (active) | 0.293 µM (active) | 0.465 µM (active) | 0.329 µM (active) | 0.293 µM (active) | 7.37 µM (active) | 0.329 µM (active) | – | –
2 | COC(=O)[C@@H]1[C@H]2C[C@@H]3c4[nH]c5ccccc5c4CCN3C[C@@H]2CC[C@@H]1O | inactive | inactive | inactive | inactive | inactive | inactive | inactive | inactive | inactive | –
3 | O=S(=O)(O)CCSSCCS(=O)(=O)O | inactive | inactive | inactive | inactive | inactive | inactive | inactive | inactive | inactive | inactive
4 | CN(C)c1ccc(C(=O)NCCCCCCC(=O)NO)cc1 | 1.85 µM (active) | 3.29 µM (active) | 2.33 µM (active) | – | 1.65 µM (active) | 1.65 µM (active) | 1.47 µM (active) | 1.17 µM (active) | 1.47 µM (active) | –
5 | COc1cc(O)c2c(c1)C1OC1C[C@H](O)[C@H](O)C(=O)C=CC[C@H](C)OC2=O (some centres not stated) | 7.37 µM (active) | 16.5 µM (active) | 5.85 µM (active) | 5.85 µM (active) | 14.7 µM (active) | 9.27 µM (active) | – | 0.165 µM (active) | 5.85 µM (active) | –
6 | O=C(C=CC#Cc1cccc(NS(=O)(=O)c2ccccc2)c1)NO | 2.61 µM (active) | 7.37 µM (active) | 5.85 µM (active) | 4.65 µM (active) | 2.61 µM (active) | 0.737 µM (active) | 0.928 µM (active) | 1.65 µM (active) | 2.61 µM (active) | –
7 | COc1cc([C@@H]2c3cc4c(cc3[C@H](O)[C@H]3COC(=O)[C@@H]23)OCO4)cc(OC)c1OC | 1.04 µM (active) | 0.414 µM (active) | 3.29 µM (active) | – | 1.17 µM (active) | 0.465 µM (active) | 1.85 µM (active) | – | 0.737 µM (active) | inactive
8 | C=CC(=O)Nc1cccc(Nc2nc(NC3CCC(N(C)C)CC3)nc3c2ncn3C(C)C)c1 (configuration not stated) | 0.827 µM (active) | 3.29 µM (active) | 7.37 µM (active) | 4.65 µM (active) | 0.827 µM (active) | 0.657 µM (active) | 5.22 µM (active) | 0.414 µM (active) | 3.69 µM (active) | inactive
9 | Cn1cnc(=N)c2[nH]cnc21 | inactive | inactive | inactive | – | inactive | inactive | – | – | inactive | inactive
10 | CC(C)C[C@@H](C=O)NC(=O)[C@H](CC(C)C)NC(=O)[C@H](CC(C)C)NC(=O)OCc1ccccc1 (Cbz-Leu-Leu-Leu-aldehyde) | 1.04 µM (active) | 0.737 µM (active) | 1.47 µM (active) | 1.04 µM (active) | 0.585 µM (active) | 0.827 µM (active) | 2.08 µM (active) | 1.17 µM (active) | 0.585 µM (active) | 5.85 µM (active)
11 | CC[C@]12C=CCN3CC[C@@]4(c5cc([C@@]6(C(=O)OC)C[C@H]7C[C@@H](C(C)(F)F)CN(Cc8c6[nH]c6ccccc86)C7)c(OC)cc5N(C)[C@H]4[C@@](O)(C(=O)OC)[C@H]1OC(C)=O)[C@@H]32 | inactive | inactive | inactive | inactive | inactive | 9.27 µM (active) | inactive | 3.69 µM (active) | inactive | inactive
12 | N#CNC(=NCCCCCCOc1ccc(Cl)cc1)Nc1ccncc1 | 0.0117 µM (active) | 0.165 µM (active) | 0.0414 µM (active) | 0.0414 µM (active) | 0.0185 µM (active) | 0.0041 µM (active) | 0.293 µM (active) | 0.0165 µM (active) | – | –
13 | CC(C=CC1=C(C)CCCC1(C)C)=CC=CC(C)=CC(=O)Nc1ccc(O)cc1 | 6.03 µM (active) | 33.9 µM (active) | 13.5 µM (active) | 2.4 µM (active) | 38 µM (active) | 2.14 µM (active) | 12 µM (active) | 5.37 µM (active) | 42.7 µM (active) | –
14 | CCS(=O)(=O)Nc1ccc2[nH]c(O)c(C(=Nc3ccc(CN4CCCCC4)cc3)c3ccccc3)c2c1 | 0.185 µM (active) | 16.5 µM (active) | 4.65 µM (active) | 14.7 µM (active) | 16.5 µM (active) | 0.0414 µM (active) | 0.522 µM (active) | 0.522 µM (active) | 0.329 µM (active) | –
15 | CC(C)N1[N]C(=C2C=c3cc(O)ccc3=N2)c2c(N)ncnc21 | 2.93 µM (active) | 5.22 µM (active) | 4.14 µM (active) | 4.14 µM (active) | 1.31 µM (active) | 1.17 µM (active) | 2.33 µM (active) | 0.522 µM (active) | 0.414 µM (active) | –
16 | C[C@H](NCc1ccc2c(c1)nc(NC(=O)c1ccc(-c3cn[nH]c3)s1)n2CCc1ccccc1)C(C)(C)C | 1.65 µM (active) | 2.93 µM (active) | 1.31 µM (active) | 0.928 µM (active) | 0.928 µM (active) | 0.928 µM (active) | 1.17 µM (active) | 0.928 µM (active) | 2.33 µM (active) | 10.4 µM (active)
17 | Cc1[nH]c(C=C2C(=O)Nc3ccccc32)c(C)c1CCC(=O)O | inactive | inactive | inactive | – | inactive | inactive | inactive | inactive | inactive | inactive
18 | C=CCNC1=C2C[C@@H](C)C[C@H](OC)[C@@H](O)[C@@H](C)C=C(C)[C@H](OC(N)=O)[C@@H](OC)C=CC=C(C)C(=O)NC(=CC1=O)C2=O | 4.65 µM (active) | 4.65 µM (active) | 7.37 µM (active) | 0.165 µM (active) | 0.0928 µM (active) | 0.522 µM (active) | 0.414 µM (active) | 0.737 µM (active) | 2.61 µM (active) | –
19 | CNC(=O)c1ccc(Nc2cc(Nc3ccccc3S(=O)(=O)C(C)C)c3cc[nH]c3n2)nc1 | 2.93 µM (active) | 5.85 µM (active) | 5.85 µM (active) | 10.4 µM (active) | 6.57 µM (active) | 1.85 µM (active) | – | 5.85 µM (active) | 1.04 µM (active) | 13.1 µM (active)
20 | COC[C@H](NC(=O)c1cnc(C)s1)C(=O)N[C@@H](COC)C(=O)N[C@@H](Cc1ccccc1)C(=O)[C@@]1(C)CO1 | 0.329 µM (active) | 0.104 µM (active) | 0.208 µM (active) | 0.131 µM (active) | 0.165 µM (active) | 0.165 µM (active) | 0.329 µM (active) | 0.0465 µM (active) | 0.0928 µM (active) | inactive
21 | COC1=C2C[C@@H](C)C[C@H](OC)[C@@H](O)[C@@H](C)C=C(C)[C@H](OC(N)=O)[C@@H](OC)C=CC=C(C)C(=O)NC(=CC1=O)C2=O | 1.47 µM (active) | 5.85 µM (active) | 9.27 µM (active) | 1.31 µM (active) | 1.04 µM (active) | 0.928 µM (active) | 1.04 µM (active) | 2.33 µM (active) | – | –
22 | CC[C@@]1([C@@H]2O[C@@H]([C@H]3O[C@@](O)(CO)[C@H](C)C[C@H]3C)C[C@H]2C)CC[C@H]([C@]2(C)CC[C@]3(C[C@H](O)[C@@H](C)[C@@H]([C@@H](C)[C@@H](OC)[C@H](C)C(=O)O)O3)O2)O1 | 0.362 µM (active) | 3.23 µM (active) | 1.62 µM (active) | 1.15 µM (active) | 0.204 µM (active) | 0.288 µM (active) | 2.57 µM (active) | 0.91 µM (active) | 0.512 µM (active) | –
23 | CC(C=CC(=O)NO)=C[C@@H](C)C(=O)c1ccc(N(C)C)cc1 | 0.414 µM (active) | 2.33 µM (active) | 0.585 µM (active) | 2.08 µM (active) | 0.827 µM (active) | 0.414 µM (active) | 0.657 µM (active) | 1.47 µM (active) | 1.17 µM (active) | 6.57 µM (active)
24 | CN[C@H]1[C@@H](O)[C@@H]2O[C@@H]3O[C@H](C)CC(=O)[C@]3(O)O[C@@H]2[C@@H](NC)[C@H]1O | inactive | inactive | inactive | inactive | inactive | – | inactive | inactive | – | inactive
25 | CC(=O)SCC(Cc1ccccc1)C(=O)NCC(=O)OCc1ccccc1 (configuration not stated) | inactive | inactive | inactive | inactive | inactive | – | inactive | – | inactive | inactive
26 | CCC[C@@H](C=O)NC(=O)[C@H](CC(C)C)NC(=O)[C@H](CC(C)C)NC(=O)OCc1ccccc1 (Cbz-Leu-Leu-[Nva]-aldehyde) | 1.47 µM (active) | 1.17 µM (active) | 2.33 µM (active) | 2.08 µM (active) | 1.17 µM (active) | 1.47 µM (active) | 2.61 µM (active) | 1.04 µM (active) | 0.827 µM (active) | 7.37 µM (active)
27 | C[C@H]1[C@@H](OC(=O)CCC(=O)O)O[C@@H]2O[C@@]3(C)CC[C@@H]4[C@H](C)CC[C@@H]1[C@@]24OO3 | 16.5 µM (active) | 23.3 µM (active) | 5.22 µM (active) | 1.17 µM (active) | 3.69 µM (active) | 9.27 µM (active) | 13.1 µM (active) | 5.85 µM (active) | 20.8 µM (active) | inactive

Source: PubChem BioAssay (NCATS)
